# Assay outcomes (PubChem)
# FLuc modulator = qHTS profiling assay for firefly luciferase inhibitor/activator using purifed enzyme and Km concentrations of substrates (counterscreen for miR-21 project); actives 6.9% (n = 360,000); Potency, µM (titrated, usually from 57.5 µM), for inactives: at the highest dose activity change, negative = inhibition, usual class: inhibitors; AID 588342, 2011; Luciferin 4-monooxygenase (Photinus pyralis), P08659; purified FLuc, Km substrates, luminescence inhibition;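 further: plate controls were vehicle for no effect and reference inhibitor for full effect; nearly all actives have a fitted effect of over 55% in size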
# Target sequence (P08659 whole entry, looked up): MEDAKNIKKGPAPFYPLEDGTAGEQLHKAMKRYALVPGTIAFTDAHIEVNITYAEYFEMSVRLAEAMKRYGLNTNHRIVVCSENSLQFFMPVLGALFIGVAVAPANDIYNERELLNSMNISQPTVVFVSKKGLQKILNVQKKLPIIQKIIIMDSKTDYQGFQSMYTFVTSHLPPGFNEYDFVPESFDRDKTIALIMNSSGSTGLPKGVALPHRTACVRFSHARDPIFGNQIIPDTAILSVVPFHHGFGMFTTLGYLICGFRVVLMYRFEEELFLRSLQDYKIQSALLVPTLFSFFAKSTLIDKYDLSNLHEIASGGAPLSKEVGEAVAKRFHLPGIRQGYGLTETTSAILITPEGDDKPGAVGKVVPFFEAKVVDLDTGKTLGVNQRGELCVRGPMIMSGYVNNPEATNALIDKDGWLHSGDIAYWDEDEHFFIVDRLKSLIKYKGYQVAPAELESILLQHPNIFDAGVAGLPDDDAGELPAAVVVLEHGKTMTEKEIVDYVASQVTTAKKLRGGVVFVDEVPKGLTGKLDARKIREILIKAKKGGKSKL
#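 Purified P. pyralis luciferase (10nM final) with 10uM D-luciferin and 10uM ATP (Km levels) in 50mM Tris acetate pH 7.5, 10mM Mg acetate, 0.01% Tween-20, 0.05% BSA; qHTS 6-point titration, ~60 µM downward; luminescence read.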
# NPC1 promoter act = qHTS Assay for NPC1 Promoter Activators | Huh7 NPC1 promoter luciferase reporter, 24 h | Potency, µM (titrated, usually from 9.22 µM), without a hit: at the highest dose activation, most hits filed as activators | actives 2.4% (n = 320,000) | AID 485313, 2010; further: % of control where 0% means no effect; nearly all actives have a fitted effect of over 60% in size
#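 Luminescence from an NPC1 promoter-driven luciferase reporter in stably transfected Huh7 cells was measured after 24 h compound treatment at 37 °C, followed by 10 min ambient incubation with luciferase detection reagent.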
# Rab9 prom act = qHTS Assay for Rab9 Promoter Activators. AID 485297, 2010. Huh7 Rab9 promoter-luciferase reporter, luminescence, 24 h. actives 2.8% (n = 320,000). Potency, µM (doses to about 9.22 µM), for inactives: top-dose activation, negative = inhibition, hits mostly activators; further: % of control where 0% means no effect; nearly all actives have a fitted effect of over 60% in size
#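 Huh7 cells stably carrying a Rab9 promoter-luciferase reporter, 1500 cells per well in OP-MEM I with 10% FBS, treated with compound 24 hours at 37C. Luciferase activity read by luminescence after 10 minutes with Amplite reagent.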
# ELG1 genotox = qHTS screen for small molecules that induce genotoxicity in human embryonic kidney (HEK293T) cells expressing luciferase-tagged ELG1 | Potency, µM (titrated, usually from 46 µM), without a hit: at the top dose activity change, positive = activation, most hits filed as activators | AID 504466, 2011 | actives 1.3% (n = 330,000) | HEK293T ELG1-luciferase reporter, luminescence, 16 h; further: % of control where 0% means no effect; nearly all actives have a fitted effect of over 60% in size
#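 Screening used a luciferase reporter fused to human ELG1 in HEK293T cells. Luminescence was read on a CCD plate imager after 16 hr exposure and 30 min ONE-Glo incubation.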
# SMN2 splice enh = qHTS Assay for Enhancers of SMN2 Splice Variant Expression | HEK293 SMN2-luciferase splicing reporter, luminescence, 30-36 h | Potency, µM (series often up to 46.1 µM), for the others: top-dose activity change, positive = activation, actives largely listed as activators | actives 2.8% (n = 210,000) | AID 1458, 2008; further: % of control where 0% means no effect; nearly all actives have a fitted effect of over 55% in size
#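 HEK293 cells carry an SMN2 minigene-luciferase reporter in which exon 7 inclusion puts luciferase in frame. Cells were seeded at 2000 cells/well, attached for 10-12 hours, then exposed to compounds for 30-36 hours at 37C before ONE-Glo luminescence.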
# Active calls of the source: *; u = inconclusive; x = no result given; [ ] = another dose, or the depositor's remark. In the library only some 7.4% were active in any assay of this set; here they are far more common. The call rests on the fitted dose curve; in most records, active means well fitted curve in the direction sought with a large enough effect; inconclusive means small, poorly fitted or top-dose-only effect, or another doubt; inactive means no such curve, though single readings can be large; an effect the other way counts as inactive or inconclusive. Potency means the concentration at half of the fitted maximal effect.
SMILES,FLuc modulator,NPC1 promoter act,Rab9 prom act,ELG1 genotox,SMN2 splice enh
CCCn1nnc(NC(=O)c2ccc3ccccc3c2)n1,15µM*,u,u,3%,x
Cc1ccc(Nc2nc(CSc3nnc(-c4cccnc4)n3-c3ccccc3C)cs2)cc1,11µM*,3%,2%,1%,-44%
Cc1ccc(NC(=O)Cn2c(=O)n(-c3ccc(CC(=O)NCC4CCCO4)cc3)c(=O)c3ccccc32)cc1 (stereo unspecified),-2%,x,x,x,0%
O=c1/c(=C\c2ccc(F)cc2)sc2n1CCCN=2,13µM*,u,u,u,u
O=C(COC(=O)C1CC1)Nc1ccc(Oc2ccccc2)cc1,21µM*,-2%,u,-2%,6%
O=C(Nc1ccc2c(c1)ncn2-c1ccccc1)c1ccco1,8.5µM*,u,u,u,13µM*
COc1ccc(-c2ccc(-c3noc(-c4cccs4)n3)c(OC)n2)cc1,-14%,16%,28%,u,12%
COc1ccc(N(CC(=O)N/N=C/c2ccc3c(c2)OCO3)S(=O)(=O)c2ccccc2)cc1,-6%,-2%,0%,0%,2%
c1coc(-c2nc3nc4ccccc4nc3n2-c2ccc3c(c2)OCCO3)c1,3.8µM*,2%,15%,-6%,-20%
COc1ccc(-c2cn[nH]c2C)cc1,-9%,5%,-3%,-7%,x
COc1cc(/C=C2\SC(=S)N(Nc3ncc(C(F)(F)F)cc3Cl)C2=O)ccc1O,8.5µM*,-1%,-3%,7%,-3%
Cc1ccccc1NC(=O)Nc1ccc(C(F)(F)F)cc1,2.4µM*,23%,2.2µM*,1%,x
COc1ccc(C(=O)Nc2cccc(OC)c2)cc1,6.7µM*,2µM*,1.3µM*,2.3µM*,2.8µM*
Cc1ccn2c(C(=O)N/N=C/c3ccc(CNC(=O)C(=O)Nc4ccc(C)c(C)c4)o3)c(C)nc2c1,6.7µM*,1%,-1%,0%,28%
Cc1cc([N+](=O)[O-])c(C)c(Br)c1C,x,x,x,x,-10%[9.22 µM]
CCCCC(=O)Nc1ccc2oc(-c3ccncc3)nc2c1,-20%,2%,4%,18%,-6%
COCCn1c(C)cc(C(=O)COc2nc3ccccc3nc2C)c1C,-16%,-8%,-6%,-2%,-54%
Cc1ccc(NC(=O)c2ccccc2)s1,2.7µM*,0.71µM*,0.63µM*,u,2µM*
CC(=O)Nc1ccccc1C(=O)C(=O)Nc1ccccc1,2%,u,u,2%,u
O=C(O)c1cccc(NS(=O)(=O)c2ccc(C3CCCCC3)cc2)c1,27µM*,-4%,-3%,2%,17%
CCC(=O)N1CCc2cc(S(=O)(=O)NC(Cc3ccccc3)C(=O)NCc3cccc(OC)c3)ccc21 (stereo unspecified),-8%,x,x,x,-2%
COc1ccccc1CNC(=O)c1cc2cccc3c2n1CCS3,-14%,x,x,x,x
COc1ccc2c(c1)c(CC(=O)NCc1ccc3c(c1)OCO3)c(C)n2C(=O)c1ccc(Cl)cc1,x,x,x,x,7%
Cc1cc(C)cc(NC(=O)CCc2c(C)nc3c(c2C)c(=O)n(C)c(=O)n3C)c1,-3%,x,x,x,-18%
Cc1ccc(CNC(=O)c2nnn(Cc3ccc(F)cc3)c2N)cc1,-2%,x,x,x,6%
SMILES,FLuc modulator,NPC1 promoter act,Rab9 prom act,ELG1 genotox,SMN2 splice enh
Cc1ccc(C)c(OCc2cc(C(=O)N3CCOCC3)no2)c1,21µM*,23%,u,u,x
CCCN(CCC)CCCNC(=O)c1cc2c(=O)oc3ccc(C)cc3c2s1,1%,x,x,x,15%
CC1=Nc2ccc3ccccc3c2C1(C)C,-19%,-4%,-2%,-1%,4%
Cc1nc2ccccn2c1C(=O)N/N=C/c1cc(C)n(-c2ccc(Br)cc2)c1C,12µM*,-4%,-1%,-1%,-46%
CCOC(=O)c1nn(-c2cc(C(=O)OC)cc(C(=O)OC)c2)cc1O,2%,-2%,-3%,4%,2%
CCN(CC)S(=O)(=O)c1ccc(C)c(NC(=O)COC(=O)CNC(=O)c2ccc(C(C)(C)C)cc2)c1,0.54µM*,-1%,0%,1%,17%
CCc1onc(C)c1C(=O)Nc1ccc2c(c1)OCO2,2%,-1%,-6%,1%,x
CCOCC(=O)Nc1nc2ccc(OCC)cc2s1,8.5µM*,2.5µM*,1.3µM*,8.2µM*,11µM*
